Results as given in PubChem BioAssay (Tox21).
Several values for one entry are separate records, joined by “and”; a condition that tells them apart may be missing. Identical values can stand only once. Inconclusive results are not listed. Where a call stands in place of a potency, no number is given. A structure can be active in one record and inactive in another. Activity calls are given as the source filed them. Calls follow the shape of the full dose curve. Non-standard residues stand in square brackets, D forms with d. Residues, ends and D or L forms follow the SMILES beside them. *: point of attachment. Sta = CC(C)C[C@H](N)[C@@H](O)CC(=O)O; Isovaleryl = CC(C)CC(=O)*

Experiments:
[1] = biological target: Acetylcholinesterase (Homo sapiens) (UniProt P22303); assay: Acetylcholinesterase (AChE) small molecule antagonists: colormetric cell-based qHTS assay (AID 1347395); also: nearly all actives have a fitted effect of over 30% in size
Procedure, shortened: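 AChE inhibition read colorimetrically via DTNB–thiocholine in SH-SY5Y cells. Compound 30 min, substrate 90 min, both 37 C.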

[2] = biological target: Acetylcholinesterase (Homo sapiens) (UniProt P22303); assay: Acetylcholinesterase (AChE) small molecule antagonists: enzyme-based qHTS assay (AID 1347397); conditions: Potency: AChE enzyme activity inhibition; outcome: AChE enzyme activity inhibition; also: nearly all actives have a fitted effect of over 55% in size; also: potency is read from the fitted curve at half-maximal effect
Procedure, shortened: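 Recombinant human AChE (50 mU/mL) preincubated with compound 30 min at room temperature; acetylthiocholine plus DTNB then added, and thiocholine formation read colorimetrically after 10 min at room temperature. DMSO served as vehicle control.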

[3] = biological target: Acetylcholinesterase (Homo sapiens) (UniProt P22303); assay: Acetylcholinesterase (AChE) small molecule antagonists: fluorescence cell-based qHTS assay (AID 1347398); conditions: Potency: AChE activity; outcome: AChE activity; also: nearly all actives have a fitted effect of over 50% in size; also: potency is read from the fitted curve at half-maximal effect
Procedure, shortened: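 SH-SY5Y cells (2000/well), attached overnight, incubated with compound 30 min at 37 C. Acetylthiocholine plus Thiolite Green then added for 40 min at room temperature. Thiocholine fluorescence (Ex/Em 490/520 nm) reports cellular AChE activity.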

[4] = biological target: Acetylcholinesterase (Homo sapiens) (UniProt P22303); assay: Acetylcholinesterase (AChE) small molecule antagonists: enzyme-based qHTS assay with human liver microsomes (AID 1347399); conditions: Potency: qHTS inhibition; outcome: qHTS inhibition; also: nearly all actives have a fitted effect of over 60% in size
Procedure, shortened: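 Recombinant human AChE (50 mU/mL in the enzyme mix) and human liver microsomes (0.25 mg/mL final) were preincubated with compound and NADPH (0.25 mg/mL final) for 30 min at 37 C. Acetylthiocholine/DTNB was then added; thiocholine was read colorimetrically after 10 min at room temperature.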

Sequence of Acetylcholinesterase (Homo sapiens) (P22303 whole entry, looked up): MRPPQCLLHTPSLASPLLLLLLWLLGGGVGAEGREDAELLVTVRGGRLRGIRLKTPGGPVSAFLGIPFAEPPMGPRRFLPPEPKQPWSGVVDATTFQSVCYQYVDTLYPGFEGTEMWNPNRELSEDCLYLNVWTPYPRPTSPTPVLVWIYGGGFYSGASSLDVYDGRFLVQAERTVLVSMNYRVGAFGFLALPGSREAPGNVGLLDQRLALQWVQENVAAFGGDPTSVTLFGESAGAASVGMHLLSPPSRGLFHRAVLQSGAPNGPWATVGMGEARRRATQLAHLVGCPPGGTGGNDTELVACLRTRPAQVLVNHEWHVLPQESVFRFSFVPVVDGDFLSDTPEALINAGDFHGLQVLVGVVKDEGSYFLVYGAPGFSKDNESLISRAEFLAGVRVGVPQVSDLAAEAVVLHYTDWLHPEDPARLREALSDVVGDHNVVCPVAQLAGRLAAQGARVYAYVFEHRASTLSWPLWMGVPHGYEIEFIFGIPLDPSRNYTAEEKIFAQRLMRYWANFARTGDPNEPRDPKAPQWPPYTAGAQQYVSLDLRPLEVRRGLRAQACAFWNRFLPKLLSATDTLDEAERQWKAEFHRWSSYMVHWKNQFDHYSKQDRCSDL

SMILES | Potency [1] | Potency [2] | Potency [3] | Potency [4] | activity, negative = inhibition [1] | activity change, negative = inhibition [2] | activity change, negative = inhibition [3] | activity change, negative = inhibition [4]
N[C@@H](Cc1c[nH]c2ccccc12)C(=O)O | inactive | inactive | inactive | inactive | – | – | – | –
CCN(CCC#N)c1ccc(N=Nc2ccc([N+](=O)[O-])cc2)cc1 | inactive | inactive | inactive | inactive | – | – | – | –
CC(C)(C)C(O)/C=C/c1ccc2c(c1)OCO2 (stereo not given) | inactive | inactive | inactive | inactive | – | – | – | –
CCCCCCCCCCCCCC[N+](C)(C)C | inactive | 30.6 µM (active) and 70.9 µM (active) and inactive | 61.1 µM (active) and 39.9 µM (active) | inactive | – | – | – | –
CCCCCCCCCCO[C@@H]1O[C@H](CO)[C@@H](O)[C@H](O)[C@H]1O | inactive | inactive | inactive | inactive | – | – | – | –
Cc1ccc(C(C)C)cc1 | inactive | inactive | inactive | inactive | – | – | – | –
COc1ccc([C@@H]2CC(=O)c3c(O)cc(O[C@@H]4O[C@H](CO[C@@H]5O[C@@H](C)[C@H](O)[C@@H](O)[C@H]5O)[C@@H](O)[C@H](O)[C@H]4O)cc3O2)cc1OC | inactive | inactive | inactive | inactive | – | – | – | –
COCCCN | inactive | inactive | inactive | inactive | – | – | – | –
CC(C)(C)CC(C)(C)c1ccc(O)c(Cc2ccc(Cl)cc2Cl)c1 | inactive | inactive | inactive | inactive | – | – | – | –
O=C(C(=O)c1ccc(Br)cc1)c1ccc(Br)cc1 | – | – | – | – | 1.28% [at 23.6 µM] (inactive) | 1.82% [at 23.6 µM] (inactive) | -2.19% [at 23.8 µM] (inactive) | -3.65% [at 23.6 µM] (inactive)
CCC(C)(O)CCCC(C)C (stereo not given) | inactive | inactive | inactive | inactive | – | – | – | –
Nc1ccncc1N | inactive | inactive | inactive | inactive | – | – | – | –
OCCN(CCO)c1ccccc1 | inactive | inactive | inactive | inactive | – | – | – | –
CCCCC(CC)COC(=O)c1ccc(N(C)C)cc1 (stereo not given) | inactive | inactive | inactive | inactive | – | – | – | –
CC(O)COCC(C)O (stereo not given) | inactive | inactive | inactive | inactive | – | – | – | –
COC(OC)OC | inactive | inactive | inactive | inactive | – | – | – | –
CCCCN1C[C@H](O)[C@@H](O)[C@H](O)[C@H]1CO | inactive | inactive | inactive | inactive | – | – | – | –
CN(C)CCOC(C)(c1ccccc1)c1ccccn1 (stereo not given) | inactive | inactive | inactive | inactive | – | – | – | –
Cc1cccc(N)n1 | inactive | inactive | inactive | inactive | – | – | – | –
CC(=O)Nc1ccc(OCC(O)CNC(C)C)cc1 (stereo not given) | inactive | inactive | inactive | inactive | – | – | – | –

SMILES | Potency [1] | Potency [2] | Potency [3] | Potency [4] | activity, negative = inhibition [1] | activity change, negative = inhibition [2] | activity change, negative = inhibition [3] | activity change, negative = inhibition [4]
Cc1oc(=O)oc1CN1CCN(c2cc3c(cc2F)c(=O)c(C(=O)O)c2n3C(C)S2)CC1 (stereo not given) | inactive | inactive | inactive | inactive | – | – | – | –
O=C(O)CC(C(=O)O)C(CC(=O)O)C(=O)O (stereo not given) | inactive | inactive | inactive | inactive | – | – | – | –
COC(=O)CCCC(=O)OC | inactive | inactive | inactive | inactive | – | – | – | –
CC(=O)Oc1ccc2c(c1)CC[C@@H]1[C@@H]2CC[C@]2(C)[C@@H](O)CC[C@@H]12 | inactive | inactive | inactive | inactive | – | – | – | –
CC[C@@H]([C@H](C)O)n1ncn(-c2ccc(N3CCN(c4ccc(OC[C@@H]5CO[C@@](Cn6cncn6)(c6ccc(F)cc6F)C5)cc4)CC3)cc2)c1=O | inactive | inactive | inactive | inactive | – | – | – | –
C=CCOC(=O)CC(C)C | inactive | inactive | inactive | inactive | – | – | – | –
CCCCCCCCCCCCCCCC[N+](C)(C)Cc1ccccc1 | inactive | 82.2 µM (active) and 32.3 µM (active) and 38.9 µM (active) | 46.2 µM (active) and 57.4 µM (active) | inactive | – | – | – | –
CN1CC(=O)NC1=N | inactive | inactive | inactive | inactive | – | – | – | –
CCCCCCCCCCOc1cc2c(=O)c(C(=O)OCC)c[nH]c2cc1OCC | – | – | – | – | 1.43% [at 10.5 µM] (inactive) | 0.693% [at 10.5 µM] (inactive) | -0.416% [at 10.5 µM] (inactive) | -5.96% [at 10.5 µM] (inactive)
CCc1ccc(O)c(C(C)(C)C)c1 | inactive | inactive | inactive | inactive | – | – | – | –
CCCCc1nc(Cl)c(CO)n1Cc1ccc(-c2ccccc2-c2nn[nH]n2)cc1 | inactive | inactive | inactive | inactive | – | – | – | –
CCCSSCCC | inactive | inactive | inactive | inactive | – | – | – | –
CC(C)=CCC/C(C)=C/C=O | inactive | inactive | inactive | inactive | – | – | – | –
Cc1ccc(S(N)(=O)=O)cc1 | inactive | inactive | inactive | inactive | – | – | – | –
N#Cc1nc(Cl)c(Cl)c(Cl)c1Cl | inactive | inactive | inactive | inactive | – | – | – | –
CCCCCCCC(=O)O | inactive | inactive | inactive | inactive | – | – | – | –
CCCCCCCC/C=C\CCCCCCCC(=O)OC | inactive | inactive | inactive | inactive | – | – | – | –
C=C(C)C(=O)OCCOc1ccccc1 | inactive | inactive | inactive | inactive | – | – | – | –
O=C(CCCl)NCc1ccccc1 | inactive | inactive | inactive | inactive | – | – | – | –
Cc1nc2ccc(Cl)cc2[nH]1 | inactive | inactive | 25.1 µM (active) | inactive | – | – | – | –

SMILES | Potency [1] | Potency [2] | Potency [3] | Potency [4] | activity, negative = inhibition [1] | activity change, negative = inhibition [2] | activity change, negative = inhibition [3] | activity change, negative = inhibition [4]
NC[C@H](O)c1ccc(O)c(O)c1 | inactive | inactive | inactive | inactive | – | – | – | –
C=C(C)CC(C)(C)C | inactive | inactive | inactive | inactive | – | – | – | –
N#C[C@@H]1CC(F)(F)CN1C(=O)CNC1CC2CCC(C1)N2c1ncccn1 (stereo not given in full) | inactive | inactive | inactive | inactive | – | – | – | –
C=C(CC)C(=O)c1ccc(OCC(=O)O)c(Cl)c1Cl | inactive | inactive | inactive | inactive | – | – | – | –
CC(C)(C)NCCO | inactive | inactive | inactive | inactive | – | – | – | –
CC(CCO)CCCC(C)(C)O (stereo not given) | inactive | inactive | inactive | inactive | – | – | – | –
CC1=Nc2ccc3ccccc3c2C1(C)C | inactive | inactive | inactive | inactive | – | – | – | –
CC(C)CC(=O)N[C@H](C(=O)N[C@H](C(=O)N[C@@H](CC(C)C)[C@@H](O)CC(=O)N[C@@H](C)C(=O)N[C@@H](CC(C)C)[C@@H](O)CC(=O)O)C(C)C)C(C)C (Isovaleryl-VV[Sta]A[Sta]-OH) | inactive | inactive | inactive | inactive | – | – | – | –
Cc1[nH]nc2c1N=C(c1ccccc1Cl)c1cc([N+](=O)[O-])ccc1N2 | inactive | inactive | inactive | inactive | – | – | – | –
O=[N+]([O-])c1ccc(O)cc1 | inactive | inactive | inactive | inactive | – | – | – | –
COc1cccc2sc(N)nc12 | inactive | inactive | inactive | inactive | – | – | – | –
O=C(OCC1CO1)C1CCCCC1C(=O)OCC1CO1 (stereo not given) | inactive | inactive | inactive | inactive | – | – | – | –
CCNc1nc(N)nc(Cl)n1 | inactive | inactive | inactive | inactive | – | – | – | –
CC#N | inactive | inactive | inactive | inactive | – | – | – | –
CN1Cc2cc(C(=O)N3CCC(C4CCNCC4)CC3)ccc2NC(CC(=O)O)C1=O (stereo not given) | inactive | inactive | inactive | inactive | – | – | – | –
CC(C)Nc1cccnc1N1CCN(C(=O)c2cc3cc(NS(C)(=O)=O)ccc3[nH]2)CC1 | inactive | inactive | inactive | inactive | – | – | – | –
COc1ccc(C2CNC(=O)C2)cc1OC1CCCC1 (stereo not given) | inactive | inactive | inactive | inactive | – | – | – | –
CCCCC(CC)COC(=O)COc1cc(Cl)c(Cl)cc1Cl (stereo not given) | inactive | inactive | inactive | inactive | – | – | – | –
C=CCOC(=O)/C=C\C(=O)OCC=C | inactive | inactive | inactive | inactive | – | – | – | –
COc1ccc(Br)c(C)c1 | inactive | inactive | inactive | inactive | – | – | – | –
